Molecular target: PEG-3 (UniProt Q6IN02)
Assay: GAPDH versus PEG-3 reporter suppression – cell-based, luminescence, counter-screen for PEG-3 promoter inhibitor project, SAR follow-up (AID 651551)
Conditions: HeLa PEG-Prom / GAPDH luciferase reporter, 6 or 24 h, run 1, 24 h; at 99 µM (top of the series)

| SMILES | inhibition % (higher = more inhibition) [%] |
| --- | --- |
| O=C(Nc1nccs1)c1nn(-c2ccccc2)c(=O)c2ccccc12 | 41.8 |
| Cc1cc(NC(=O)c2ccccc2)n(-c2nc3ccccc3[nH]2)n1 | -6.81 |
| O=C(Nc1nc2ccccc2s1)c1nn(-c2ccccc2)c(=O)c2ccccc12 | -7.12 |
| COc1ccc(-n2nc(C(=O)NCC(=O)Nc3ccc(OC)c(OC)c3)c3ccccc3c2=O)cc1 | 53.3 |
| Cc1nc(NC(=O)c2ccccc2)sc1-c1csc(Nc2ccccc2Cl)n1 | -64.6 |
| COc1ccccc1Nc1nc(-c2sc(NC(=O)c3ccco3)nc2C)cs1 | 18.8 |
| CCCn1nc(C(=O)Nc2nc3ccccc3s2)c2ccccc2c1=O | 33.1 |
| Cc1cc(NC(=O)c2ccccc2C(F)(F)F)n(-c2nc3ccccc3[nH]2)n1 | 93.5 |
| CCn1nc(C(=O)Nc2nc(-c3ccccn3)cs2)c2ccccc2c1=O | 49.2 |
| Cc1nc(NC(=O)c2ccccc2)sc1-c1csc(Nc2ccccc2)n1 | 73.4 |
| Cc1cc(NC(=O)c2ccccc2C)n(-c2nc3ccccc3[nH]2)n1 | 47.5 |
| COc1ccc(Cl)cc1Nc1nc(-c2sc(NC(=O)c3ccccc3)nc2C)cs1 | 44.2 |
| Cc1nc(NC(=O)c2ccccc2)sc1-c1csc(Nc2cccc(Cl)c2C)n1 | -27.2 |
| CCCn1nc(C(=O)Nc2nc(-c3ccncc3)cs2)c2ccccc2c1=O | 31.6 |
| Cc1cc(NC(=O)c2cccc(C)c2C)n(-c2nc3ccccc3[nH]2)n1 | 79.1 |
| COCCCNC(=O)c1ccc(Cn2c(=O)c3ccccc3n(Cc3ccccc3C#N)c2=O)cc1 | 54.2 |
| CCCn1nc(C(=O)Nc2nc(-c3ccccn3)cs2)c2ccccc2c1=O | 39.1 |
| COc1ccc(-n2nc(C(=O)NCC(=O)Nc3cc(OC)c(OC)c(OC)c3)c3ccccc3c2=O)cc1OC | 47.5 |
| CCn1cc(C(=O)NCc2ccco2)c(=O)c2cc(S(=O)(=O)N3CCCC3)ccc21 | 47.5 |
| COc1ccc(-n2nc(C(=O)NCC(=O)Nc3cccc(OC)c3)c3ccccc3c2=O)cc1 | 24.5 |
| O=C(Nc1nc(-c2ccccc2)cs1)c1nn(-c2ccccc2)c(=O)c2ccccc12 | 13 |
| Cc1cc(NC(=O)c2ccccc2)n(-c2nc3ccccc3n2C)n1 | 10.1 |
| Cc1ccc(Cl)cc1Nc1nc(-c2sc(NC(=O)c3ccco3)nc2C)cs1 | 24.5 |

Source: PubChem BioAssay AID651551 (Sanford-Burnham Center for Chemical Genomics, 2012)
